From article PMC11006913 come the findings set out here.

The assay addresses T1, NKX2-6 (Homo sapiens, UniProt A6NCS4 118-204, R150C).
T1 sequence: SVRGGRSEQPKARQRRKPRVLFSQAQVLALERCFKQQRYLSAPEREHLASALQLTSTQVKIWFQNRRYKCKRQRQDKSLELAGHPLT
The experiment in a line: PBM; 200 nM protein, PBS. The note with it: dsDNA, one strand shown.
With CACTCGTC, the binding signal is 10.8 upbm affinity estimate (log intensity, higher = more binding, comparable within an allelic series).

Turning to AGAGTGGC, the binding signal is 10.9 upbm affinity estimate (log intensity, higher = more binding, comparable within an allelic series). As for GGTCAACC, the binding signal was 9.62 upbm affinity estimate (log intensity, higher = more binding, comparable within an allelic series). As for CCGTAGCG, the binding signal was 9.34 upbm affinity estimate (log intensity, higher = more binding, comparable within an allelic series).

Turning to CTGACCCC, the binding signal was 9.6 upbm affinity estimate (log intensity, higher = more binding, comparable within an allelic series). Next, GTAAGTAC: 11.7 upbm affinity estimate (log intensity, higher = more binding, comparable within an allelic series). For the sequence AAGAGTAG, the binding signal was 10.8 upbm affinity estimate (log intensity, higher = more binding, comparable within an allelic series). Then GCCGTGAA, with 9.62 upbm affinity estimate (log intensity, higher = more binding, comparable within an allelic series); and CCCAGGGG, with 9.24 upbm affinity estimate (log intensity, higher = more binding, comparable within an allelic series); and GAGTCTGC, with 9.64 upbm affinity estimate (log intensity, higher = more binding, comparable within an allelic series). Then CGCGGGCA, with 9.67 upbm affinity estimate (log intensity, higher = more binding, comparable within an allelic series); and TACAAGTA, with 11.3 upbm affinity estimate (log intensity, higher = more binding, comparable within an allelic series).

Turning to GGTCTGCA, the binding signal is 9.86 upbm affinity estimate (log intensity, higher = more binding, comparable within an allelic series). As to ACAGGGGG, the binding signal was 9.27 upbm affinity estimate (log intensity, higher = more binding, comparable within an allelic series).

For GGGCCACC, the binding signal was 9.52 upbm affinity estimate (log intensity, higher = more binding, comparable within an allelic series). For the sequence CCGGACCC, the binding signal was 9.31 upbm affinity estimate (log intensity, higher = more binding, comparable within an allelic series). Then GCATGCGC, with 9.48 upbm affinity estimate (log intensity, higher = more binding, comparable within an allelic series). In the case of CGGTTAGC, the binding signal was 9.51 upbm affinity estimate (log intensity, higher = more binding, comparable within an allelic series). For the sequence GCAGCACC, the binding signal was 9.59 upbm affinity estimate (log intensity, higher = more binding, comparable within an allelic series).

Regarding AGTAAGTA, the binding signal is 11.1 upbm affinity estimate (log intensity, higher = more binding, comparable within an allelic series).

Turning to CATGCCGG, the binding signal was 9.42 upbm affinity estimate (log intensity, higher = more binding, comparable within an allelic series). Next, GGCATCCC: 9.47 upbm affinity estimate (log intensity, higher = more binding, comparable within an allelic series); CAAAGTGC: 11 upbm affinity estimate (log intensity, higher = more binding, comparable within an allelic series). Next, AAGCCACG: 9.49 upbm affinity estimate (log intensity, higher = more binding, comparable within an allelic series); GAGGCGGA: 9.49 upbm affinity estimate (log intensity, higher = more binding, comparable within an allelic series); AATCCGCC: 9.75 upbm affinity estimate (log intensity, higher = more binding, comparable within an allelic series). Regarding CCCCGTTC, the binding signal was 9.42 upbm affinity estimate (log intensity, higher = more binding, comparable within an allelic series). Next, CCCGCCGA: 9.28 upbm affinity estimate (log intensity, higher = more binding, comparable within an allelic series); CGGACGGC: 9.24 upbm affinity estimate (log intensity, higher = more binding, comparable within an allelic series); CGCTCACC: 9.46 upbm affinity estimate (log intensity, higher = more binding, comparable within an allelic series).

For CAGCCCTG, the binding signal was 9.44 upbm affinity estimate (log intensity, higher = more binding, comparable within an allelic series). Turning to CCCGGGGA, the binding signal was 9.42 upbm affinity estimate (log intensity, higher = more binding, comparable within an allelic series). CTACCGGC: the binding signal is 9.49 upbm affinity estimate (log intensity, higher = more binding, comparable within an allelic series). With CACCCCGC, the binding signal is 9.31 upbm affinity estimate (log intensity, higher = more binding, comparable within an allelic series).

On to CACTTGTC, for which the binding signal was 11.4 upbm affinity estimate (log intensity, higher = more binding, comparable within an allelic series).

For ATACTTTG, the binding signal was 10.7 upbm affinity estimate (log intensity, higher = more binding, comparable within an allelic series). Next, CCCCCATC: 9.53 upbm affinity estimate (log intensity, higher = more binding, comparable within an allelic series); ACCGGTGG: 9.26 upbm affinity estimate (log intensity, higher = more binding, comparable within an allelic series); CTCTTGAC: 11.2 upbm affinity estimate (log intensity, higher = more binding, comparable within an allelic series).
